Drawing on PubChem BioAssay (NCI), this text covers growth inhibition for nine compounds.

A short description of test [1]: NCI Yeast Anticancer Drug Screen. Data for the rad50 strain (AID 155).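 Also: 0% = growth of vehicle-only cultures of the same strain.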 The conditions noted are these: S. cerevisiae rad50 strain growth inhibition, stronger effect = higher value. A digest of the protocol: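 Yeast carrying a defined DNA repair defect were exposed to test compounds, and growth was compared with vehicle-treated controls to give percent inhibition.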
A short description of test [2]: NCI Yeast Anticancer Drug Screen. Data for the mec2-1 strain (AID 157). As to conditions: S. cerevisiae mec2-1 strain, stronger effect = higher value. A digest of the protocol:
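Readout is yeast growth inhibition, normalised to vehicle-treated controls, in the mec2-1 strain exposed to compound.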

Test [3] is described as follows: NCI Yeast Anticancer Drug Screen. Data for the sgs1 mgt1 strain (AID 161).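 Also: 0% = growth of cultures given vehicle only.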 As to conditions: S. cerevisiae sgs1 mgt1 strain, stronger effect = higher value. A digest of the protocol: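 Percent growth inhibition was derived by comparing compound-exposed mutant yeast with vehicle-exposed cultures. The strain carries alterations in DNA damage repair.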
The nature of test [4]: NCI Yeast Anticancer Drug Screen. Data for the cln2 rad14 strain (AID 165).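 Also: 0% = growth equal to vehicle treated cultures.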 The conditions noted are these: S. cerevisiae cln2 rad14 strain, stronger effect = higher value. A digest of the protocol:
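Relative to vehicle controls, growth inhibition of compound-treated cln2 rad14 yeast was recorded.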

Test [5] can be described thus: NCI Yeast Anticancer Drug Screen. Data for the bub3 strain (AID 167). The conditions noted are these: S. cerevisiae bub3 mutant strain, stronger effect = higher value. Put shortly:
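Compounds were applied to a genetically altered yeast strain carrying a cell-cycle control defect. Growth inhibition was scored against vehicle-treated controls.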

Test [6] is described as follows: NCI Yeast Anticancer Drug Screen. Data for the mlh1 rad18 strain (AID 175). As to conditions: S. cerevisiae mlh1 rad18 strain growth inhibition, stronger effect = higher value. Put shortly: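 Test agents were incubated with a yeast strain of defined genotype (DNA damage repair defect). Inhibition of growth was derived by comparison with vehicle-exposed cultures.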
Where [7] appears, read: at 5.0 µM (retest, dose inferred, filed as 0.5).
The mark [8] stands for this setting: at 50.0 µM (retest, dose inferred, filed as 5.0).

Molecules are shown by their SMILES. This is part of a sample that, as a whole, favours compounds with a hit. Of some 79,000 tested, about 15% had one in any assay. Values without a mark were called inactive. Calls of active or inactive are those of the source. Rule as the data show it: active = growth inhibition above about 70%; inactive = the rest.

With `C#CCCOC(=O)CC1=C(C)/C(=C/c2ccc(S(C)=O)cc2)c2ccc(F)cc21` (configuration not stated), the growth inhibition in test [1] (setting [7]) is 23%; in test [1] (setting [8]), 88% (active); in test [1] (at 50.0 µM) it was 84.3% (active); in test [2] (setting [7]), 18%; in test [2] (setting [8]), 84% (active); in test [2] (at 50.0 µM), 90.2% (active). For the same compound, the growth inhibition in test [3] (setting [7]) is 65%; in test [3] (setting [8]), 73% (active); in test [3] (at 50.0 µM) it was 88% (active); in test [4] (setting [7]) it was 43%; in test [4] (setting [8]) it was 41%; in test [4] (at 50.0 µM), 85.2% (active). Also, the growth inhibition is 51% in test [5] (setting [7]); 85% (active) in test [5] (setting [8]); 86.4% (active) in test [5] (at 50.0 µM); 21% in test [6] (setting [7]); 83% (active) in test [6] (setting [8]); 85.9% (active) in test [6] (at 50.0 µM).
With `COC(=O)C1C(c2ccccc2)=N[C@@H](c2ccccc2)[C@H]1C(=O)OC` (some centres not stated), the growth inhibition was 2% in test [1] (setting [7]); -3% in test [1] (setting [8]); 17.4% in test [1] (at 50.0 µM); 3% in test [2] (setting [7]); -2% in test [2] (setting [8]); -2.15% in test [2] (at 50.0 µM). Besides, the growth inhibition in test [3] (setting [7]) was 9%; in test [3] (setting [8]), 3%; in test [3] (at 50.0 µM) it was 17.1%; in test [4] (setting [7]), 6%; in test [4] (setting [8]) it was 7%; in test [4] (at 50.0 µM), 23.2%. For the same compound, the growth inhibition is 6% in test [5] (setting [7]); 32% in test [5] (setting [8]); 3.55% in test [5] (at 50.0 µM); 1% in test [6] (setting [7]); 0% in test [6] (setting [8]); 76.7% (active) in test [6] (at 50.0 µM).
On to `S=C(Nc1ccccn1)c1ccccn1`, for which the growth inhibition in test [1] (setting [7]) was -3%; in test [1] (setting [8]), 9%; in test [1] (at 50.0 µM), 23.9%; in test [2] (setting [7]), 6%; in test [2] (setting [8]), 21%; in test [2] (at 50.0 µM), 50.3%. In addition, the growth inhibition is 2% in test [3] (setting [7]); 43% in test [3] (setting [8]); 69% in test [3] (at 50.0 µM); -11% in test [4] (setting [7]); -7% in test [4] (setting [8]); 18.6% in test [4] (at 50.0 µM). In addition, the growth inhibition is 3% in test [5] (setting [7]); 33% in test [5] (setting [8]); 55.8% in test [5] (at 50.0 µM); 3% in test [6] (setting [7]); 46% in test [6] (setting [8]); 51.4% in test [6] (at 50.0 µM).
Turning to `CC1C2CC(C(S(=O)(=O)N3CCOCC3)/C2=N\O)C1(C)C` (configuration not stated), the growth inhibition in test [1] (setting [7]) is -4%; in test [1] (setting [8]), -14%; in test [1] (at 50.0 µM) it was 88.2% (active); in test [2] (setting [7]), -12%; in test [2] (setting [8]) it was -31%; in test [2] (at 50.0 µM), 92.2% (active). Moreover, the growth inhibition is -4% in test [3] (setting [7]); -4% in test [3] (setting [8]); 86.5% (active) in test [3] (at 50.0 µM); -20% in test [4] (setting [7]); 20% in test [4] (setting [8]); 89.2% (active) in test [4] (at 50.0 µM). For the same compound, the growth inhibition in test [5] (setting [7]) is 0%; in test [5] (setting [8]), -19%; in test [5] (at 50.0 µM), 89.9% (active); in test [6] (setting [7]) it was 16%; in test [6] (setting [8]), -18%; in test [6] (at 50.0 µM), 83.2% (active).
As for `[C-]#[N+]C(C)(c1ccccc1)c1ccccc1`, the growth inhibition was -117% in test [1] (setting [7]); 70% (active) in test [1] (setting [8]); 95.5% (active) in test [1] (at 50.0 µM); -34% in test [2] (setting [7]); 47% in test [2] (setting [8]); 93.2% (active) in test [2] (at 50.0 µM). Moreover, the growth inhibition in test [3] (setting [7]) was -48%; in test [3] (setting [8]) it was 79% (active); in test [3] (at 50.0 µM) it was 95.5% (active); in test [4] (setting [7]), -59%; in test [4] (setting [8]), 47%; in test [4] (at 50.0 µM) it was 90.1% (active). Moreover, the growth inhibition is -45% in test [5] (setting [7]); 80% (active) in test [5] (setting [8]); 94.2% (active) in test [5] (at 50.0 µM); -101% in test [6] (setting [7]); 76% (active) in test [6] (setting [8]); 94.4% (active) in test [6] (at 50.0 µM).
Take `CCOC(=O)CSC(=S)Nc1ccc(Cl)cc1`: the growth inhibition in test [1] (setting [7]) is 0%; in test [1] (setting [8]) it was 88% (active); in test [1] (at 50.0 µM) it was 88.9% (active); in test [2] (setting [7]) it was -2%; in test [2] (setting [8]) it was 91% (active); in test [2] (at 50.0 µM) it was 21.1%. Further, the growth inhibition in test [3] (setting [7]) was 5%; in test [3] (setting [8]), 95% (active); in test [3] (at 50.0 µM), 87.5% (active); in test [4] (setting [7]), -5%; in test [4] (setting [8]) it was 36%; in test [4] (at 50.0 µM), -26.8%. In addition, the growth inhibition was -9% in test [5] (setting [7]); 61% in test [5] (setting [8]); 50.5% in test [5] (at 50.0 µM); 6% in test [6] (setting [7]); 98% (active) in test [6] (setting [8]); 93.7% (active) in test [6] (at 50.0 µM).
`O=C(O)c1ccc(CSc2ccc(Cl)cc2)cc1`: the growth inhibition was -4% in test [1] (setting [7]); 0% in test [1] (setting [8]); 52% in test [1] (at 50.0 µM); -2% in test [2] (setting [7]); 19% in test [2] (setting [8]); 10.4% in test [2] (at 50.0 µM). Besides, the growth inhibition in test [3] (setting [7]) was 11%; in test [3] (setting [8]), 36%; in test [3] (at 50.0 µM), 51.3%; in test [4] (setting [7]), -7%; in test [4] (setting [8]) it was -15%; in test [4] (at 50.0 µM), 36.7%. The growth inhibition in test [5] (setting [7]) is -6%; in test [5] (setting [8]), 39%; in test [5] (at 50.0 µM) it was 18.7%; in test [6] (setting [7]) it was 0%; in test [6] (setting [8]) it was 17%; in test [6] (at 50.0 µM) it was 71.3% (active).
`COc1cccc(C=O)c1O`: the growth inhibition is 6% in test [1] (setting [7]); 75% (active) in test [1] (setting [8]); 74.6% (active) in test [1] (at 50.0 µM); -3% in test [2] (setting [7]); 21% in test [2] (setting [8]); 1.05% in test [2] (at 50.0 µM). In addition, the growth inhibition is 1% in test [3] (setting [7]); 29% in test [3] (setting [8]); 17.5% in test [3] (at 50.0 µM); 1% in test [4] (setting [7]); 23% in test [4] (setting [8]); -23.5% in test [4] (at 50.0 µM). Moreover, the growth inhibition in test [5] (setting [7]) was -6%; in test [5] (setting [8]), 0%; in test [5] (at 50.0 µM), -9.35%; in test [6] (setting [7]), 1%; in test [6] (setting [8]), 66%; in test [6] (at 50.0 µM), 62.5%.
As to `CCCC(C)(O)C(C)CC` (configuration not stated), the growth inhibition in test [1] (setting [7]) was 2%; in test [1] (setting [8]) it was 5%; in test [1] (at 50.0 µM), 19.1%; in test [2] (setting [7]) it was 0%; in test [2] (setting [8]), -1%; in test [2] (at 50.0 µM), 9.3%. In addition, the growth inhibition in test [3] (setting [7]) is -1%; in test [3] (setting [8]), 0%; in test [3] (at 50.0 µM), -0.85%; in test [4] (setting [7]), -3%; in test [4] (setting [8]) it was -8%; in test [4] (at 50.0 µM), -6.9%. Besides, the growth inhibition in test [5] (setting [7]) was -3%; in test [5] (setting [8]), 8%; in test [5] (at 50.0 µM), 2.45%; in test [6] (setting [7]), -2%; in test [6] (setting [8]), 0%; in test [6] (at 50.0 µM), 7.7%.
